# Source: paper PMC7862700, “An all-to-all approach to the identification of sequence-specific readers for epigenetic DNA modifications on cytosine”
# Experiments:
# Assay in all cases: DAPPL (digital affinity profiling via proximity ligation, sequencing); 10 mM Tris-HCl pH 7.5, 50 mM NaCl, 1 mM DTT, 4% glycerol, room temperature, 30 min; GST-TFs on glutathione beads, 16-mer random dsDNA library, 0.1% formaldehyde crosslink after washing; high values mean tight binding
# Details in all cases: protein: recombinant; tags: N-terminal GST; dsDNA, one strand shown
# [1] = target: ETV1 (Homo sapiens, UniProt P50549 1-477)
# Chain of ETV1 (P50549 whole entry, the tested form may be a part): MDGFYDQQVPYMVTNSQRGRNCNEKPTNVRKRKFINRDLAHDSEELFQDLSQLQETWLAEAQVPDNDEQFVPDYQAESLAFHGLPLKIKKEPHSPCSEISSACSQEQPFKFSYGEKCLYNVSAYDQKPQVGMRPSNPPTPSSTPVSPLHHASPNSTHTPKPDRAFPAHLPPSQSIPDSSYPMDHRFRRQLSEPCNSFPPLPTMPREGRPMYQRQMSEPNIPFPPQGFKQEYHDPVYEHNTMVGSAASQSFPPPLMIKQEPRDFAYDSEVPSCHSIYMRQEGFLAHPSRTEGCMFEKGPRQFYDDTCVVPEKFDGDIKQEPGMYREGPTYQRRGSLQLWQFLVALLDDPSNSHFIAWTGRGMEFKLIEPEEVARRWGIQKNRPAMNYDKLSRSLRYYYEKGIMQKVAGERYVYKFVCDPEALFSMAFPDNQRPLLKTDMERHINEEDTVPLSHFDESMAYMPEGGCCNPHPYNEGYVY
# Method in brief: (§1)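 Human transcription factors fused to GST were expressed in yeast, captured on glutathione beads, given DNA barcodes and pooled with a GST-only negative control. Pools were incubated with 200 nmole of a 16-mer random double-stranded DNA library in Tris/NaCl/DTT/glycerol buffer at room temperature for 30 min. They were then washed, crosslinked with 0.1% formaldehyde, proximity-ligated (BsaI/T4 ligase, 1 h, 37 °C), PCR-amplified and sequenced on an Illumina NextSeq500. Binding signal is each 6-mer's read frequency for a factor divided by its frequency for the GST control.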
# [2] = target: T1, ERF (Homo sapiens, UniProt P50548 1-548)
# T1 sequence: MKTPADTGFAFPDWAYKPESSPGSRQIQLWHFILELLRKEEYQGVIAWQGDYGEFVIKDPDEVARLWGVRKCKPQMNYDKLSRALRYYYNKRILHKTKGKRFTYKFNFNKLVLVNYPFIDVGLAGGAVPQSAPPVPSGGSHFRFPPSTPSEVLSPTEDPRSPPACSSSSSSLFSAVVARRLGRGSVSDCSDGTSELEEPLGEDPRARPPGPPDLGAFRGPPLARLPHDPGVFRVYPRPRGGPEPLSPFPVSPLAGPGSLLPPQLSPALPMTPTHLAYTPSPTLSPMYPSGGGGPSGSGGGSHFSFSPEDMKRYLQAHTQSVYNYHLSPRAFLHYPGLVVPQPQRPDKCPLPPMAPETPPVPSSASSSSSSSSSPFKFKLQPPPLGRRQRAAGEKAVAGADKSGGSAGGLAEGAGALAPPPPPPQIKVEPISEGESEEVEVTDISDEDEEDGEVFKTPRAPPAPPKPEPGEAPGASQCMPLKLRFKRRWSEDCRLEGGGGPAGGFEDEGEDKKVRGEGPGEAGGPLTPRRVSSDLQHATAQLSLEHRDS
# Method in brief: as §1
# [3] = target: T2, ETV3L (Homo sapiens, UniProt Q6ZN32 1-361)
# T2 sequence: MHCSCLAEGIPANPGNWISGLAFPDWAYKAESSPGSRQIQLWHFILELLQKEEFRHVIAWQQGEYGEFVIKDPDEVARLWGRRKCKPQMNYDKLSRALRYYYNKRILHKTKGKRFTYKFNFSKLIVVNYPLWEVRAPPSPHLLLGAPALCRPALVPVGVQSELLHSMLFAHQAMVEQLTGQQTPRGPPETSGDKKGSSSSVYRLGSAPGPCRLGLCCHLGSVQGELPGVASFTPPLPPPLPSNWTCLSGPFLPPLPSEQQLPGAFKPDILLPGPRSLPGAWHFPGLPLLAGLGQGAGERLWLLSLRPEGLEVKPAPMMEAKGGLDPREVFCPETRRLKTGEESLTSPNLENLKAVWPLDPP
# Method in brief: as §1
# [4] = target: T3, ETS2 (Homo sapiens, UniProt P15036 1-469)
# T3 sequence: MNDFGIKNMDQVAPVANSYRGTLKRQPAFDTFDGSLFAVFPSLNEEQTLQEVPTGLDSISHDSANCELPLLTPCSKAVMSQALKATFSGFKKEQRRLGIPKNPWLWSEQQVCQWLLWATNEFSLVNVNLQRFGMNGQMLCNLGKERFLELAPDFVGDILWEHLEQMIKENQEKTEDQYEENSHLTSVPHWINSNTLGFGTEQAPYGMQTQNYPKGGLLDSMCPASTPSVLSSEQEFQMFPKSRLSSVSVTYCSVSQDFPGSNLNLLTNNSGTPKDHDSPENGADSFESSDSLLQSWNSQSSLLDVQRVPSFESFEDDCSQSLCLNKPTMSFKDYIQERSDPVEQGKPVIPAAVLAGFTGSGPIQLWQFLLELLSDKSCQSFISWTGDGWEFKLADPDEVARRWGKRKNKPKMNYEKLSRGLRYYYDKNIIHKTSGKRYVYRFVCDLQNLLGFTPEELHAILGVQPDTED
# Method in brief: as §1
# [5] = target: T4, SPDEF (Homo sapiens, UniProt O95238 1-335)
# T4 sequence: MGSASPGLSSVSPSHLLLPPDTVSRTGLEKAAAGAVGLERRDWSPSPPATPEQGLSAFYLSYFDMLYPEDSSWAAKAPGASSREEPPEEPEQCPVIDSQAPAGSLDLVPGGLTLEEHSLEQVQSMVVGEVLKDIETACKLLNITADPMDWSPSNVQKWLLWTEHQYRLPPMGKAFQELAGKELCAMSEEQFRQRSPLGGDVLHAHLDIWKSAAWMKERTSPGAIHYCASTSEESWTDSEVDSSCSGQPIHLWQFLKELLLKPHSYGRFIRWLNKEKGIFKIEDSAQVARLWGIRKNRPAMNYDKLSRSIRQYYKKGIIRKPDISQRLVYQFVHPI
# Method in brief: as §1
# [6] = target: T5, ETV7 (Homo sapiens, UniProt Q9Y603 1-341)
# T5 sequence: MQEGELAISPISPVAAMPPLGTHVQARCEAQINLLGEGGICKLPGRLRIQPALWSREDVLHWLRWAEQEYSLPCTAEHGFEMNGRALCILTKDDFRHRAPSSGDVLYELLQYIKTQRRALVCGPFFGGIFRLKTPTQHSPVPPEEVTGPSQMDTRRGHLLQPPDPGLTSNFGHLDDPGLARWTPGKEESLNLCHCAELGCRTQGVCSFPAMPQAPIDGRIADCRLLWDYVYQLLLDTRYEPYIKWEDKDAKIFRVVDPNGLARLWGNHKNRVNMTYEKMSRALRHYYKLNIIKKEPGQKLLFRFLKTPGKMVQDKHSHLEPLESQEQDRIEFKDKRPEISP
# Method in brief: as §1
# [7] = target: T6, ELF5 (Homo sapiens, UniProt Q9UKW6-2 1-255)
# T6 sequence: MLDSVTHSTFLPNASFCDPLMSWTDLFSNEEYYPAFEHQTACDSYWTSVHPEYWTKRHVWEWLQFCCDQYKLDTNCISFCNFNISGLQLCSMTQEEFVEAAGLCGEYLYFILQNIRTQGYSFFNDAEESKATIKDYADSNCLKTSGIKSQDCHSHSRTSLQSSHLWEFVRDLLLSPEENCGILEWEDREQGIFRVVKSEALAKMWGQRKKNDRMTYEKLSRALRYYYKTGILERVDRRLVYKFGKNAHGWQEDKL
# Method in brief: as §1
# [8] = target: T7, ETV3 (Homo sapiens, UniProt P41162-2 1-143)
# T7 sequence: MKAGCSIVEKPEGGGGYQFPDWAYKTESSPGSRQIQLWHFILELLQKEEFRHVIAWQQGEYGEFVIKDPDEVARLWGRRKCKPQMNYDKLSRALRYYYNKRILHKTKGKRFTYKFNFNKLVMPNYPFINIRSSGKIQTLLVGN
# Method in brief: as §1
# [9] = target: ETV6 (Homo sapiens, UniProt P41212 1-452)
# Chain of ETV6 (P41212 whole entry): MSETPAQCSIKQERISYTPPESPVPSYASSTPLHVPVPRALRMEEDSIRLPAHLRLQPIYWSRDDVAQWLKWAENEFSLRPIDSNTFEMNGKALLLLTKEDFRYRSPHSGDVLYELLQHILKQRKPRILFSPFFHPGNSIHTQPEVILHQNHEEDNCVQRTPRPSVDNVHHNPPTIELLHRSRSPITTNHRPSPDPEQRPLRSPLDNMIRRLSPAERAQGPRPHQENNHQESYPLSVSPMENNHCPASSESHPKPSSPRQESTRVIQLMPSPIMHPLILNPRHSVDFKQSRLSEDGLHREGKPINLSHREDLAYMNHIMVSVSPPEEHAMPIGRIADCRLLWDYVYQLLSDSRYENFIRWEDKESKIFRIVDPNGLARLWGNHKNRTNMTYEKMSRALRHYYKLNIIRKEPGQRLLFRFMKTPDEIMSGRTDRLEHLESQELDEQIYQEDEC
# Method in brief: as §1
sequence,measurement,setting,value
ATCCTC,binding signal,[1],"1.55 fold enrichment (6-mer frequency, TF over GST control)"
same,binding signal,[2],"1.34 fold enrichment (6-mer frequency, TF over GST control)"
same,binding signal,[3],"1.53 fold enrichment (6-mer frequency, TF over GST control)"
same,binding signal,[4],"1.41 fold enrichment (6-mer frequency, TF over GST control)"
same,binding signal,[5],"1.56 fold enrichment (6-mer frequency, TF over GST control)"
same,binding signal,[6],"1.46 fold enrichment (6-mer frequency, TF over GST control)"
same,binding signal,[7],"1.95 fold enrichment (6-mer frequency, TF over GST control)"
same,binding signal,[8],"1.51 fold enrichment (6-mer frequency, TF over GST control)"
same,binding signal,[9],"1.37 fold enrichment (6-mer frequency, TF over GST control)"
